RTF Ca sens inh: cardiac RTF calcium sensitivity inhibitors, primary screen, biochemical, IANBD-TnC fluorescence, EC70 calcium; Troponin I, cardiac muscle (Homo sapiens) + Troponin T, cardiac muscle (Homo sapiens) + …; IANBD-labeled cardiac RTF, Ca2+ fluorescence; inhibition, % at 7.15 µM; 0.12% of 340,000 active;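 active = inhibition above the mean inhibition of all tested compounds plus 3 SD, cut at about 17% in these data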;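 note: assay run at fixed EC70 calcium of 1.6 mM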
Keap1 Nrf2 FP: Keap1-Nrf2 protein-protein interaction inhibitors, primary screen, biochemical, fluorescence polarization, single point; inhibition, % at 9.4 µM; Kelch-like ECH-associated protein 1 (Homo sapiens), Q14145; Keap1 Kelch-Nrf2 peptide fluorescence polarization, 1536-well; 0.15% of 340,000 active; in the data active = inhibition above about 12%;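 note: human Keap1 Kelch domain with fluorescein labeled Nrf2 9mer peptide probe; 0% = neutral control wells and 100% = peptide positive control; higher means more block of Keap1 binding to Nrf2 peptide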
Target sequence (Q14145 whole entry, looked up, the tested form may be a part): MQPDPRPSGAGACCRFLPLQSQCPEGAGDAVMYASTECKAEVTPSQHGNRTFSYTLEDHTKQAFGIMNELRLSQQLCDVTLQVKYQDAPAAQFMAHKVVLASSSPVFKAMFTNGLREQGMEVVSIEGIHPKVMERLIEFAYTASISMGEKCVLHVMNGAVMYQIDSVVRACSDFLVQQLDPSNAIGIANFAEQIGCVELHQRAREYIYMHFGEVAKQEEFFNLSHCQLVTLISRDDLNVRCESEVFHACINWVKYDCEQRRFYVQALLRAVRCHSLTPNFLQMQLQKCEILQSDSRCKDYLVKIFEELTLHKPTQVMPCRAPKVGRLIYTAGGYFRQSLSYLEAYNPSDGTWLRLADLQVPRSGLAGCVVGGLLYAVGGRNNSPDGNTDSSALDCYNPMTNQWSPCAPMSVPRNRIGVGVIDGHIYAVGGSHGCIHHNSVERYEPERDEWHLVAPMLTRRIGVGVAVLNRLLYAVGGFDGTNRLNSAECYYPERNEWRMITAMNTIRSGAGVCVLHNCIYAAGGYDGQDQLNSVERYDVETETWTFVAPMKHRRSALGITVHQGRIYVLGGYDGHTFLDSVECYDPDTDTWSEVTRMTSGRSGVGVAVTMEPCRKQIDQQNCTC
LANA DNA inh: inhibitors of KSHV C-LANA binding to DNA, primary screen, biochemical, fluorescence polarization, FAM-LBS DNA, MBP-C-LANA, single point; inhibition, % at 9 µM; 0.078% of 340,000 active; AID 504423, 2011; Kaposi's sarcoma herpesvirus LANA C-terminal domain (residues 932-1162) DNA binding;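 active = highest replicate inhibition at or above 60% at 9 µM, even if other replicates fall short; inactive = all replicates below 60% inhibition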;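 note: 0% = neutral control wells and 100% = 4 µM acridine orange control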
LANA-H2B inh: blockers of LANA interaction with H2A/H2B – biochemical, FP readout, HTS, primary screen; inhibition, % (test concentration not listed); Protein LANA1 (Human herpesvirus 8 type P (isolate GK18)), Q9QR71; cell-free LANA-H2A/H2B peptide, fluorescence polarization; 0.6% of 320,000 active; in the data active = inhibition mostly above about 10%, no sharp cut-off; inactive = mostly below about 6.7%
RTF Ca sens act: cardiac RTF calcium sensitivity activators, primary screen, biochemical, IANBD-TnC fluorescence, EC20 calcium | IANBD-labeled TnC RTF fluorescence at EC20 calcium; 0% EC20 calcium, 100% full calcium | activation, % at 7.2 µM | 0.24% of 340,000 active | AID 493008, 2010;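 active = activation above the mean over all tested compounds plus 3 SD, cut at about 30% in these data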;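 note: rise in fluorescence read as greater calcium sensitivity of cardiac thin filaments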
Starred values were filed as active, the others as inactive; i = inactive; . = no result given; + = active, no number; ! = repeats disagree. This is a sample that favours compounds with a hit; in the whole collection about 1% have one here.

SMILES	RTF Ca sens inh	Keap1 Nrf2 FP	LANA DNA inh	LANA-H2B inh	RTF Ca sens act
C/C(=N/NC(=O)CNC(=O)Cc1ccccc1)c1ccco1	-4	6	0	1	39*
COc1ccccc1N1C(=O)[C@@H]2C(C(=O)CN3C(=O)c4ccccc4C3=O)=NN[C@@H]2C1=O	.	.	.	32*	.
CCc1cc2c3c(c1)C1(C(=O)N3C(C)(C)CC2C)C(C#N)=C(N)N2C(=C1C#N)Nc1ccccc12 (stereo not given)	2	-6	0	-1	0
O=C(NCCN1CCCC1)c1ccc(CS(=O)(=O)c2c(Cl)cccc2Cl)o1	-5	-4	-2	4	11
Cc1cccc(CCNC(=O)CCS(=O)(=O)c2ccc(Br)cc2)c1	-9	-3	2	18*	6
O=C1N/C(=N\N=C\c2cccs2)SC1Cc1cccc(Cl)c1Cl (stereo not given)	-5	-3	-1	-1	2
Cn1ncc(Cl)c1C(=O)NCC1CCCO1 (stereo not given)	-1	2	-1	14*	-2
COc1ccc(C2(C)NC(=O)N(CC(=O)NCc3ccccc3)C2=O)cc1OC (stereo not given)	4	4	0	25*	2
CC(C)C[C@@H](CNCC(=O)[C@H](Cc1c[nH]c2ccccc12)NC(=O)c1[nH]cnc1C(=O)N[C@@H](C)CN)NC(=O)c1nc[nH]c1C(=O)N[C@@H](C)C(=O)O	-7	0	-1	.	-4
COc1ccc(COc2cc(-c3cccc(OC)c3)nc3ccc(NC(=O)c4ccc(N(C)C)cc4)cc23)cc1	-4	-6	0	0	0
CCSc1nnc(-c2ccncc2)o1	-11	4	3	-1	6
Cn1nnnc1Sc1ncnc2scc(-c3ccsc3)c12	8	-9	-3	1	1
C=C(C)C(=O)Nc1cccc(C2=NOC3(C2)C[C@@H](C(N)=O)N(C(=O)/C(C)=C/C)C3)c1 (stereo not given in full)	-13	-1	85*	4	-3
O=C(NCc1n[nH]c(=O)c2ccccc12)C1CC(=O)N(c2ccccc2)C1 (stereo not given)	-5	1	-1	-4	-1
C=CCNC(=O)C(=O)NN=C1CCN(C)CC1	4	-1	-1	-4	0
O=C(CSc1ncnc2ccccc12)N1CCNC1=O	-1	1	1	-13	-4
CCOC(=O)C(CO)(NC(C)=O)C(=O)OCC	-12	-6	-1	0	6
OCCCc1nc2n(n1)C(c1cccs1)C=C(c1ccc(Br)cc1)N2 (stereo not given)	.	.	.	102*	.
O=C(NC1CCCCC1)N1CCN(S(=O)(=O)c2ccc(F)cc2)CC1	9	-2	0	17*	10
Cc1ccc(C2(c3ccccc3)NC(=O)N(CC(=O)N(C)C3CCS(=O)(=O)C3)C2=O)cc1C (stereo not given)	1	5	-1	16*	-7
O=C(c1ccc(Cn2c(=S)[nH]c3ccc(Br)cc3c2=O)cc1)N1CCN(C2CCCCC2)CC1	2	-3	0	10*	2
Nc1nc(N)c(Cc2ccc(Cl)cc2Cl)c(N)n1	-1	0	0	32*	-4
CCOC(=O)C1CCCN(c2c(NCCN(CC)c3ccccc3)c(=O)c2=O)C1 (stereo not given)	1	1	0	-4	-3
O=S(=O)(c1ccc(F)cc1)c1nc(-c2ccccc2F)oc1N1CCCCC1	-6	-11	2	4	-4
Cc1ccc(Nc2nc(NCc3ccco3)c3ccccc3n2)cc1	0	-2	0	-3	-2
SMILES	RTF Ca sens inh	Keap1 Nrf2 FP	LANA DNA inh	LANA-H2B inh	RTF Ca sens act
COc1ccc(OC)c(-c2csc(NC(=O)C3=COCCO3)n2)c1	-11	3	1	-1	-6
Cn1nc(-c2ccccc2)cc1NC(=O)CCCC(=O)O	-3	-1	-1	5	8
CC(C)CC1NC(=O)c2cc(Cl)ccc2-n2c1nc1cc(F)ccc1c2=O (stereo not given)	.	.	.	0	.
CCCCc1c(O)c2ccccc2n(CCCC)c1=O	-6	-3	-1	14*	1
COc1ccccc1C(C)NC(=O)C1CCN(S(=O)(=O)c2cccs2)CC1 (stereo not given)	-5	-5	-3	+	0
COc1ccc(C(=O)NCC(=O)OCC(=O)Nc2ccc(C)c(S(=O)(=O)N(C)C)c2)cc1OC	-3	3	1	-6	-1
CCOC(=O)c1sc(NC(=O)COC(=O)C(CCSC)NC(C)=O)nc1C (stereo not given)	0	1	-2	-1	-3
Cn1c(CC(=O)NNC(=O)c2ccc(F)cc2F)nc2ccccc21	-10	-5	2	-1	0
Cc1ccc(OCCN(C)C(=O)c2cc(COc3ccc(F)cc3F)on2)cc1	-4	-2	3	173*	1
CN1CCCN(C(=O)c2cccc(Br)c2)CC1	-7	-6	-1	12*	7
Cc1ccccc1-c1cc(=O)c2c(O)cccc2o1	-18	-5	0	10	9
COc1ccc(Cc2nnc(NC(=O)C3CC(=O)N(c4ccccc4)C3)s2)cc1OC (stereo not given)	6	-3	-1	-1	-7
CC1CCN(S(=O)(=O)c2cc([N+](=O)[O-])ccc2Cl)CC1	3	-1	-1	2	-2
Oc1cccc(/C=N/NC(=S)Nc2cccnc2)c1O	-7	-3	0	197*	-4
O=C(O)c1cc(Cl)ccc1-c1ccc(/C=C/c2cc(C(F)(F)F)[nH]c(=O)n2)o1	i	-284	-11	-45	448*
CCN(CC)c1ccc2c(c1)oc(=O)c1c(Cl)cc(=O)oc12	-270	-2	6	2	200*
CCOC(=O)Cc1csc(SCc2nc3ccccc3c(=O)[nH]2)n1	-2	1	1	-5	5
O=c1c([N+](=O)[O-])c[nH]c2ccccc12	-22	-4	2	15*	-2
COc1cc(OC)cc(C(C)=O)c1	-15	-3	1	20*	5
COCCC(=O)N1CCC(Oc2ccc(C(=O)N3CCCC(CCCO)C3)cc2)CC1 (stereo not given)	0	0	0	18*	0
COc1ccc(CNC(=O)COC(=O)c2ccc(F)c(S(=O)(=O)N3CCCCC3)c2)cc1OC	7	0	1	.	-4
CCN(CC)c1ccc(/C=C(/C#N)c2nc3ccc(C)cc3[nH]2)c(OC(C)C)c1	-459	-12	1	4	174*
COCCCn1c(=S)[nH]c(C)c(C)c1=O	2	-2	-2	-2	1
CC[C@]12c3[nH]c4ccc(OC)cc4c3CCN1C(=O)C(CC(=O)NCCN1CCOCC1)C[C@@H]2C(=O)N1CCN(C(=O)c2ccco2)CC1 (stereo not given in full)	-7	2	-1	.	-4

Assay outcomes: PubChem BioAssay, several laboratories
